The values below come from the supplement of paper PMC10981050.

The structures appear in SMILES notation. Where a name gives a salt, the structure may show the parent alone.

The subject of the assay is MARIMO. Kind of assay: cell viability relative to vehicle control; higher = less cytotoxic. The following applies: 10 µM; SRSF2 genotype: SRSF2 wt/wt. An outline of the steps: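 CRISPR-edited mutant clones and isogenic wild-type clones from four leukaemia lines were screened against Selleck bioactive, kinase and epigenetic probe libraries, with identity-inconsistent compounds excluded. Each compound was acoustically dispensed at a single 10 µM dose into 384-well plates holding 2000 cells in 50 µL medium per well. After 48 h the supernatant was removed and CellTiter-Glo luminescence was read. Viability was expressed as percent of the on-plate vehicle control and analysed in Genedata Screener.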
With `NCCCC[C@@H]1NC(=O)[C@@H](Cc2ccc(O)cc2)NC(=O)[C@H](CC(=O)O)NC(=O)CNC(=O)[C@H](CCCN=C(N)N)NC1=O` [Cyclo(RGDyK)], the cell viability (usually a read-out of living cells in per cent, often relative to untreated cells) stood at 96.9%. Under `CCN(Cc1ccncc1)C(=O)C(CO)c1ccccc1` (centres undefined) [Tropicamide] stands 103%; under `O=c1c2cc(O)c(O)cc2oc2cc(O)c([C@@H]3O[C@H](CO)[C@@H](O)[C@H](O)[C@H]3O)c(O)c12` [Mangiferin], 104%; under `C=CC[S+]([O-])C[C@H](N)C(=O)O` (some centres undefined) [Alliin], 96.5%. For the compound `CCN1CCN(Cc2ccc(C(=O)Nc3ccc(C)c(Oc4ccc5c(c4)CC(=O)N5)c3)cc2C(F)(F)F)CC1`, the cell viability turned out to be 82.1%.

Take `Cc1cc(C)c(-c2csc(NC(=O)c3ccccc3)n2)c(C)c1`: the cell viability is 31.6%.

Turning to `COc1ccccc1OCC(O)CN1CCN(CC(=O)Nc2c(C)cccc2C)CC1` (centres undefined) [Ranolazine dihydrochloride], the cell viability was determined as 103%. `COc1cc2c(=O)c(-c3ccc(O)cc3)coc2cc1O[C@@H]1O[C@H](CO)[C@@H](O)[C@H](O)[C@H]1O` [Glycitin]: the cell viability was 103%. Then `C#C[C@]1(O)CC[C@H]2[C@@H]3CCc4cc(OC5CCCC5)ccc4[C@H]3CC[C@@]21C` [Quinestrol], with 57.9%; and `CC(C)(Cc1ccc2ccccc2c1)NC[C@@H](O)COc1cccc(Cl)c1C#N`, with 25.5%. Under `CC(=O)[C@@]1(O)CC[C@H]2[C@@H]3C[C@H](C)C4=CC(=O)CC[C@]4(C)[C@H]3CC[C@@]21C` [Medroxyprogesterone] stands 92.8%; under `CCOC(=O)[C@H](CCc1ccccc1)N[C@@H](C)C(=O)N1[C@H](C(=O)O)C[C@@H]2CCC[C@@H]21` [Ramipril (Altace)], 92.3%; under `CCCCS(=O)(=O)N[C@@H](Cc1ccc(OCCCCC2CCNCC2)cc1)C(=O)O` [Tirofiban Hydrochloride], 104%. In the case of `CC(C)n1nc(-c2cc3cc(O)ccc3[nH]2)c2c(N)ncnc21` [Torkinib (PP242)], the cell viability was 23%. Then `O.O.O.O.O.O.O.[Cl][La]([Cl])[Cl]` [Lanthanum(III) chloride heptahydrate], with 114%; and `CC(C)c1c2cc(-c3ccnc(NC4CCC(NC5CCOCC5)CC4)n3)ccc2nn1C` (centres undefined), with 6.58%. Under `COc1cc(N2CCC(N3CCN(C)CC3)CC2)ccc1Nc1ncnc(Nc2ccccc2S(=O)(=O)C(C)C)n1` stands 48.3%. `C#C[C@]1(O)CC[C@H]2[C@@H]3CCC4=CC(=O)CC[C@@H]4[C@H]3CC[C@@]21CC` [Levonorgestrel (Levonelle)]: the cell viability came to 109%. As to `NC(=O)c1cccc2cn(-c3ccc([C@@H]4CCCNC4)cc3)nc12` [MK-4827(Niraparib) tosylate], the cell viability came to 64.4%.
